According to PubChem BioAssay (Tox21):
“And” between values parts separate entries of the source, which are not always exact repeats. Equal values may be shown once. Unmarked numbers belong to inactive results. Records with an inconclusive call do not appear. Where a call stands in place of a potency, no number is given. The source made the active and inactive calls. Unless noted, calls follow the shape of the dose curve; as a rule, active = well fitted curve in the direction sought with a large enough effect in the repeat runs; inconclusive = weak or mixed curves; inactive = no such curve, though single readings can be large; an effect the other way counts as inactive or inconclusive.

How the values were obtained:
[1] = qHTS assay for small molecule agonists of the p53 signaling pathway (AID 651631; calls by dose curve; also: nearly all actives have a fitted effect of over 15% in size)
Summary of the method: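 Testing took place in human colorectal HCT-116 cells with stable p53RE-driven beta-lactamase. After 16 h of compound exposure at 37 °C, a FRET substrate was added and fluorescence recorded 2 h later.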

[2] = qHTS assay for small molecules that induce genotoxicity in human embryonic kidney cells expressing luciferase-tagged ATAD5 (AID 651632); also: nearly all actives have a fitted effect of over 15% in size
Summary of the method: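 DMSO vehicle served as the control. HEK293T reporter cells, 16 hr at 37C, then 30 min Amplite at room temperature; ATAD5 induction is measured as luciferase activity.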

[3] = qHTS assay for small molecule agonists of the p53 signaling pathway - cell viability (AID 651633; calls by dose curve; also: nearly all actives have a fitted effect of over 30% in size; also: potency is read from the fitted curve at half-maximal effect)
Summary of the method: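 p53RE-bla cells were treated with compound for 16 hours at 37 C. Cytotoxicity was then measured as CellTiter-Glo luminescence after 30 min at room temperature.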

[4] = qHTS assay for small molecule disruptors of the mitochondrial membrane potential - cell viability (AID 720634; calls by dose curve; also: nearly all actives have a fitted effect of over 20% in size; also: potency is read from the fitted curve at half-maximal effect)
Summary of the method: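 Viability of HepG2 cells is scored from ATP content by luminescence; cells are exposed to compound for 1 hr at 37 C and 5% CO2, then dosed with m-MPI dye before the CellTiter-Glo reagent.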

[5] = qHTS assay for small molecule disruptors of the mitochondrial membrane potential (AID 720635); also: potency is read from the fitted curve at half-maximal effect
Summary of the method: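 HepG2 cells exposed to compound 1 hr at 37C, then Mito-MPS dye 30 min. Ratio read of aggregate (540/590 nm) versus monomer (490/535 nm) fluorescence.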

[6] = qHTS assay to test for compound auto fluorescence at 590 nm (red) in HepG2 cells (AID 720674)
Summary of the method: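 HepG2 cells, 2,000 per well in MEM with 10% FBS, attached overnight at 37 C, then got 23 nL compound or DMSO. After 1 hr at 37 C, 5% CO2, red fluorescence was read at 540/590 nm against Rose Bengal sodium as reference.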

[7] = qHTS assay to test for compound auto fluorescence at 535 nm (green) in HepG2 cells (AID 720675)
[8] = qHTS assay to test for compound auto fluorescence at 460 nm (blue) in HEK293 cells (AID 720678)
Summary of the method: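 HEK293 cells (2,000 per well, medium with 10% dialyzed FBS) attached for 4-5 hr at 37C, then received compound and stood overnight at 37C, 5% CO2. Blue fluorescence was read at Ex/Em 405/460 nm and expressed relative to triamterene.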

[9] = qHTS assay to test for compound auto fluorescence at 590 nm (red) in HEK293 cells (AID 720679)
Summary of the method: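 HEK293 cells (2,000/well, medium with 10% dialyzed FBS) attached for 4-5 hr at 37C, received 23 nL compound and were incubated overnight at 37C, 5% CO2. Red fluorescence was then read at 540/590nm Ex/Em, referenced to Rose Bengal sodium.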

[10] = qHTS assay to test for compound auto fluorescence at 460 nm (blue) in HEK293 cell free culture (AID 720681)
Summary of the method: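 Compounds were added to cell-free DMEM with 10% FBS and fluorescence read directly. The blue channel used 405 nm excitation and 460 nm emission, with triamterene as the reference fluorophore.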

[11] = qHTS assay to test for compound auto fluorescence at 535 nm (green) in HEK293 cell free culture (AID 720682)
Summary of the method: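 DMEM + 10% FBS, cell-free; cpd or DMSO pinned in; Ex485/Em535 read; output as fluorescein-equivalent signal.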

[12] = qHTS assay to test for compound auto fluorescence at 590 nm (red) in HEK293 cell free culture (AID 720683)
Summary of the method: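 Cell-free wells of DMEM with 10% FBS received compound, and intrinsic fluorescence was read at excitation/emission 540/590 nm. Values expressed as equivalence to Rose Bengal sodium.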

[13] = qHTS assay to test for compound auto fluorescence at 590 nm (red) in HepG2 cell free culture (AID 720684)
Summary of the method: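 Auto fluorescence equivalency versus Rose Bengal sodium, red channel Ex/Em 540/590 nm; compounds in cell-free MEM/10% FBS; DMSO vehicle control.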

[14] = qHTS assay to test for compound auto fluorescence at 460 nm (blue) in HepG2 cell free culture (AID 720685)
Summary of the method: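 Cell-free plates of MEM plus 10% FBS received 23 nL compound or DMSO vehicle; blue-channel (405/460 nm) intensity scored against triamterene as reference fluorophore.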

[15] = qHTS assay to test for compound auto fluorescence at 535 nm (green) in HepG2 cell free culture (AID 720686)
[16] = qHTS assay to test for compound auto fluorescence at 460 nm (blue) in HepG2 cells (AID 720687)
Summary of the method: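 HepG2 cells in MEM with 10% FBS, attached overnight at 37 C, were exposed to compound or DMSO for 1 hr at 37 C, 5% CO2. Blue fluorescence was read at 405/460 nm, with triamterene as reference fluorophore.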

[17] = target: Glucocorticoid receptor (Homo sapiens) (UniProt P04150); assay: qHTS assay to identify small molecule agonists of the glucocorticoid receptor (GR) signaling pathway (AID 720691; active = well fitted activation curve with a large enough effect in the signal ratio in the repeat runs, not every such curve was filed as active; the % refers to the signal ratio); details: GR-bla HeLa, beta-lactamase reporter ratio, 18 h; activation: at 62.4 µM (top of the series)
Summary of the method: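 Compounds in DMSO, alongside positive controls, were added to GR-bla HeLa reporter cells and incubated 18 h at 37 C; GRE-driven beta-lactamase was detected by fluorescence after 2 h with FRET substrate at room temperature.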

[18] = qHTS assay for small molecules that induce genotoxicity in human embryonic kidney cells expressing luciferase-tagged ATAD5 - cell viability (AID 651634; calls by dose curve; also: nearly all actives have a fitted effect of over 25% in size)
Summary of the method: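 Here HEK293T cells with the ATAD5 luciferase reporter are incubated with test compounds for 15.5 hr, and cytotoxicity is then gauged by measuring protease activity in live cells using fluorescence.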

[19] = qHTS assay to test for compound auto fluorescence at 535 nm (green) in HEK293 cells (AID 720680)
[20] = target: Glucocorticoid receptor (Homo sapiens) (UniProt P04150); assay: qHTS assay to identify small molecule antagonists of the glucocorticoid receptor (GR) signaling pathway (AID 720692; active = well fitted inhibition curve with a large enough effect in the signal ratio in the repeat runs, not every such curve was filed as active; the % refers to the signal ratio; also: potency is read from the fitted curve at half-maximal effect)
Summary of the method: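 In a 1536-well cell format, compounds were added 4 h after seeding GR-bla HeLa cells, together with dexamethasone at 5 nM final; reporter activity was measured by FRET-substrate fluorescence following 18 h at 37 C.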

Sequence of Glucocorticoid receptor (Homo sapiens) (P04150 whole entry, looked up): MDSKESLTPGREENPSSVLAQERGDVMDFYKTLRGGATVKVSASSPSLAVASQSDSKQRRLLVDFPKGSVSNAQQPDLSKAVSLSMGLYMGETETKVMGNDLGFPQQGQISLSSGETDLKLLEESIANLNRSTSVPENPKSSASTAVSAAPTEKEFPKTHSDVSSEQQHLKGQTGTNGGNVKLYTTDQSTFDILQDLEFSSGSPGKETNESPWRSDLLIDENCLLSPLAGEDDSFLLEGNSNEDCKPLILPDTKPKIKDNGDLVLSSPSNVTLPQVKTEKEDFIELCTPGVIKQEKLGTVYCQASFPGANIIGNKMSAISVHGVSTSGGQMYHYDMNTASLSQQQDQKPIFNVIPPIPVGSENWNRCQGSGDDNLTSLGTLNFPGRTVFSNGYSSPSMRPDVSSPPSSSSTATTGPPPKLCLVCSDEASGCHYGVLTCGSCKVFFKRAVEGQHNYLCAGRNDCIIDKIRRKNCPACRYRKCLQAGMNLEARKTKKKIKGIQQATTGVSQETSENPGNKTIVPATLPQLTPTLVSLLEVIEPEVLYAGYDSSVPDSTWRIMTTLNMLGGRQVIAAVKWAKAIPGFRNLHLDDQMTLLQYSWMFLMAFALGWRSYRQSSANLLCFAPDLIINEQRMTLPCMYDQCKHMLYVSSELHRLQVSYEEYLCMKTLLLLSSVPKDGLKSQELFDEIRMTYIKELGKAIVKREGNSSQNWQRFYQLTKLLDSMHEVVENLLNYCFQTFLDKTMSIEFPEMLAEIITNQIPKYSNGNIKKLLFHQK

SMILES | Potency [1] | outcome [2] | Potency [3] | Potency [4] | Potency [5] | outcome [6] | outcome [7] | outcome [8] | outcome [9] | outcome [10] | outcome [11] | outcome [12] | outcome [13] | outcome [14] | outcome [15] | outcome [16] | Potency [17] | Potency [18] | outcome [19] | Potency [20]
C=C(C)C(=O)O[C@H]1C[C@@H]2CC[C@@]1(C)C2(C)C | inactive | inactive | inactive | inactive | inactive | inactive | inactive | inactive | inactive | inactive | inactive | inactive | inactive | inactive | inactive | inactive | – | – | – | –
CCCCCCOCCO | inactive | inactive | inactive | inactive | inactive | inactive | inactive | inactive | inactive | inactive | inactive | inactive | inactive | inactive | inactive | inactive | inactive | – | – | –
O=c1[nH]c(=O)n([C@H]2CCCO2)cc1F | inactive | – | inactive | inactive | inactive | inactive | inactive | – | inactive | inactive | inactive | inactive | inactive | inactive | inactive | inactive | – | inactive | inactive | –
CN(C)CCC(c1ccc(Cl)cc1)c1ccccn1 (stereo unspecified) | inactive | – | inactive | inactive | inactive | inactive | inactive | inactive | inactive | inactive | inactive | inactive | inactive | inactive | inactive | inactive | inactive | – | inactive | inactive
CCCCCCCCCCCCc1ccccc1 | inactive | – | inactive | inactive | inactive | inactive | inactive | – | inactive | inactive | inactive | inactive | inactive | inactive | inactive | inactive | – | inactive | inactive | –
CCCCCCCCCC | inactive | inactive | inactive | inactive | inactive | inactive | inactive | inactive | inactive | inactive | inactive | inactive | inactive | inactive | inactive | inactive | – | – | inactive | –
CCCCC(CC)CO (stereo unspecified) | inactive | – | inactive | inactive | inactive | inactive | inactive | inactive | inactive | inactive | inactive | inactive | inactive | inactive | inactive | inactive | inactive | inactive | – | –
Cc1cc(C)c(C)cc1C | inactive | inactive | inactive | – | – | inactive | inactive | inactive | inactive | inactive | inactive | inactive | inactive | inactive | inactive | inactive | – | inactive | inactive | –
C/C=C1/CC2C=CC1C2 (stereo unspecified) | inactive | inactive | inactive | inactive | – | inactive | inactive | inactive | inactive | inactive | inactive | inactive | inactive | inactive | inactive | inactive | inactive | – | inactive | –
CC(C)(N)CO | inactive | inactive | inactive | inactive | inactive | inactive | inactive | – | inactive | inactive | inactive | inactive | inactive | inactive | inactive | inactive | inactive | – | – | –
CCCCC(CC)COC(=O)CS (stereo unspecified) | inactive | inactive | inactive | inactive | inactive | inactive | – | inactive | inactive | inactive | inactive | inactive | inactive | inactive | inactive | inactive | inactive | – | inactive | –
CC(=O)Nc1ccccc1 | – | inactive | inactive | inactive | – | inactive | – | inactive | inactive | inactive | inactive | inactive | inactive | inactive | inactive | inactive | inactive | inactive | – | –
CCN(CC)CCCC(C)Nc1ccnc2cc(Cl)ccc12 (stereo unspecified) | – | inactive | – | – | – | inactive | – | inactive | inactive | inactive | inactive | inactive | inactive | inactive | inactive | inactive | inactive | – | – | inactive
CCCCCC/C(C=O)=C\c1ccccc1 | – | inactive | inactive | inactive | inactive | inactive | inactive | inactive | inactive | inactive | inactive | inactive | inactive | inactive | inactive | inactive | inactive | – | inactive | –
O=C(O)CCCC[C@@H]1SC[C@@H]2NC(=O)N[C@@H]21 | – | inactive | inactive | inactive | inactive | inactive | inactive | – | inactive | inactive | inactive | inactive | inactive | inactive | inactive | inactive | inactive | inactive | inactive | inactive
COS(C)(=O)=O | – | inactive | inactive | inactive | inactive | inactive | inactive | – | inactive | inactive | inactive | inactive | inactive | inactive | inactive | inactive | inactive | – | – | –
C=C(C)C(=O)Nc1ccc(Cl)c(Cl)c1 | – | inactive | inactive | – | 19.5 µM (active) and 30.5 µM (active) | inactive | inactive | – | inactive | inactive | inactive | inactive | inactive | inactive | inactive | inactive | – | inactive | inactive | –
O=C(Oc1ccccc1)c1ccccc1 | – | inactive | inactive | inactive | inactive | inactive | – | – | inactive | inactive | inactive | inactive | inactive | inactive | inactive | inactive | – | inactive | inactive | –
CC(c1cc2ccccc2s1)N(O)C(N)=O (stereo unspecified) | – | inactive | – | 27.3 µM (active) | inactive | inactive | inactive | inactive | inactive | inactive | inactive | inactive | inactive | inactive | inactive | inactive | inactive | inactive | inactive | inactive
CC1=CC(=O)NS(=O)(=O)O1 | – | – | inactive | inactive | inactive | inactive | inactive | – | inactive | inactive | inactive | inactive | inactive | inactive | inactive | inactive | inactive | inactive | – | inactive
COc1ccc2cc([C@H](C)C(=O)O)ccc2c1 | – | – | inactive | inactive | inactive | inactive | – | inactive | inactive | inactive | inactive | inactive | inactive | inactive | inactive | inactive | – | – | inactive | –
CC(C)c1ccc(S(=O)(=O)O)cc1 | – | inactive | inactive | inactive | inactive | inactive | – | inactive | inactive | inactive | inactive | inactive | inactive | inactive | inactive | inactive | – | inactive | – | –
CC[C@H](C)C(=O)O[C@H]1C[C@@H](C)C=C2C=C[C@H](C)[C@H](CC[C@@H]3C[C@@H](O)CC(=O)O3)[C@H]21 | – | inactive | 29.8 µM (active) and 69.6 µM (active) | inactive | 18.8 µM (active) and 62 µM (active) and 60.8 µM (active) | inactive | inactive | – | inactive | inactive | inactive | inactive | inactive | inactive | inactive | inactive | – | – | – | 21.3 µM (active)
CCN(CC)c1ccc(C(=O)c2ccccc2C(=O)O)c(O)c1 | – | inactive | inactive | inactive | – | inactive | inactive | inactive | inactive | inactive | inactive | inactive | inactive | inactive | inactive | inactive | inactive | – | inactive | inactive
C#C[C@]1(O)CC[C@H]2[C@@H]3CCC4=CC(=O)CC[C@@H]4[C@H]3CC[C@@]21C | – | inactive | – | inactive | inactive | inactive | – | inactive | inactive | inactive | inactive | inactive | inactive | inactive | inactive | inactive | inactive | – | inactive | –
